# In PubChem BioAssay AID1572 (National Center for Advancing Translational Sciences (NCATS), 2009):
# Inconclusive results are not listed. Active and inactive are the calls of the source. The call rests on the fitted dose curve; in most records, active means well fitted curve in either direction with a large enough effect; inconclusive means small, poorly fitted or top-dose-only effect; inactive means flat fitted curve, though single readings scatter.
# Assay: Total Fluorescence Confirmation Counterscreen for Inhibitors of the Interaction of Thyroid Hormone Receptor and Steroid Receptor Coregulator 2
# Conditions: Texas Red total fluorescence, TRbeta/SRC2 FP artifact counterscreen; series mostly up to 92.2 µM; total fluorescence change, both ways: at the top concentration
# Outline: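 Flags fluorescent or light-absorbing compounds: after 5 hr at ambient temperature, 0.6 uM TRbeta LBD plus 20 nM SRC2 Texas Red (1uM T3, 5% DMSO) read at 555/632 nm; TF = S + 2P from parallel and perpendicular channels.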
SMILES,"total fluorescence change, both ways",Potency
Cc1[nH][nH]c(=O)c1C(c1ccc(-c2ccccc2C(=O)O)o1)c1c(C)[nH][nH]c1=O,-3.55% (inactive),
CN(C)c1cc(Cl)c2nonc2c1N,1.14% (inactive),
Cc1cccc(Cn2c(C(=O)OC(C)C)cc3c2ccn3C)c1,2.46% (inactive),
COC(=O)c1ccccc1-c1ccc(C(c2c(C)[nH][nH]c2=O)c2c(C)[nH][nH]c2=O)o1,4.88% (inactive),
CS(=O)(=O)c1ccc(C(=O)OCC(=O)NC(=O)C2CCCCC2)cc1[N+](=O)[O-],-3.18% (inactive),
Nc1cc(-c2ccccc2)c[nH]c1=O,-2.47% (inactive),
COc1ccc(C(=O)Oc2ccc(C(c3c(C)[nH][nH]c3=O)c3c(C)[nH][nH]c3=O)cc2OC)cc1,6.44% [at 184 µM] (inactive),
CC(NC(=O)Nc1ccc(O)cc1)(C(F)(F)F)C(F)(F)F,-1.5% (inactive),
Nc1c(C(=O)NCc2ccco2)c2nc3ccccc3nc2n1CCc1ccccc1,2.3% (inactive),
CC1=NN(Cc2ccccc2)C(=O)C1,4.8% (inactive),
COc1cc(C(c2c(C)[nH][nH]c2=O)c2c(C)[nH][nH]c2=O)ccc1OC(=O)c1cccc(C)c1,1.17% [at 184 µM] (inactive),
CN1c2ccccc2C(C)(C)C12C=Nc1c(cc(N3CCOCC3)c3ccccc13)O2 (stereo not given),2.92% (inactive),
CN1N=C(C(C)(C)C)CC1=O,1.82% (inactive),
O=C1CCCC(O)=C1N=Nc1cccc(S(=O)(=O)N2CCOCC2)c1,5.17% (inactive),
COc1ccc(C(=O)/C=C/Nc2ccc(S(=O)(=O)Nc3ncccn3)cc2)cc1,8.18% (inactive),
CN(C(=S)Nc1cccnc1)c1ccc(O)cc1,5.43% (inactive),
O=c1cc(C23CC4CC(CC(C4)C2)C3)[nH][nH]1,-5.37% (inactive),
Cn1cc(/C=C2\SC(=S)N(NC(=O)c3ccccc3)C2=O)c2ccccc21,,70.8 µM [fluorescent] (active)
CCOc1cc(C(c2c(C)[nH][nH]c2=O)c2c(C)[nH][nH]c2=O)ccc1OC(=O)c1cccc([N+](=O)[O-])c1,-4.45% (inactive),
O=C(O)[C@H]1CN(CCCP(=O)(O)O)CCN1,-7.22% [at 184 µM] (inactive),
Cn1c(NNC(=O)c2c(F)cccc2F)cc(=O)n(C)c1=O,2.85% (inactive),
CCCc1cc(=O)[nH]c(=S)[nH]1,-2% (inactive),
Nc1cc(N)c(OCC(F)(F)F)cc1OCC(F)(F)F,7.18% (inactive),
Nc1cccnc1Sc1cc(Cl)c(Cl)cc1Cl,6.8% (inactive),
Cc1cccc(S(=O)(=O)c2cn(Cc3ccccc3)c3cc(N4CCC(C)CC4)c(F)cc3c2=O)c1,5.69% [at 184 µM] (inactive),
